{"source": "PubChem BioAssay (NCI)", "note": "This is part of a sample that, as a whole, favours compounds with a hit. Of some 83,000 tested, about 20% had one in any assay.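 Single-concentration screen, 48 h exposure, 96-well plates. Endpoint: percent growth. Below 10 = active.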 Unmarked numbers belong to inactive results. Active and inactive are the calls of the source."}
{"system": "MDA-MB-468 breast", "test": "NCI-60 one-dose screen, 48 h (100 = growth as untreated, 0 = no growth, -100 = all killed)", "details": "10 µM unless noted"}
{"smiles": "CC(=O)[O][Hg][c]1nc2c(c(=O)n(C)c(=O)n2C)n1C", "growth": "102%"}
{"smiles": "O=C1CC2(CC3(Cl)C(Cl)=C(Cl)C2(Cl)C3(Cl)Cl)C(=O)O1", "note": "(stereo not drawn)", "growth": "105%"}
{"smiles": "Cc1cc2c(cc1-c1ccnc(/C=C/C(=O)O)c1)C(C)(C)CCC2(C)C", "growth": "97.1%"}
{"smiles": "O=[N+]([O-])CC(c1ccccc1Cl)c1c(-c2ccccc2)[nH]c2ccccc12", "note": "(stereo not drawn)", "growth": "7.39% (active)"}
{"smiles": "CC[C@H](C)[C@H](NC(=O)N[C@@H](C)c1ccccc1)C(=O)N(C)[C@H](C[C@@H](OC(C)=O)c1nc(C(=O)N[C@@H](Cc2ccccc2)C[C@H](C)C(=O)OC)cs1)C(C)C", "growth": "-0.266% (active)"}
{"smiles": "Nc1c(Br)cc2c3c(cccc13)-c1ccccc1-2", "growth": "3.54% (active)"}
{"smiles": "C[CH2][Pb]([CH2]C)([CH2]C)[O]C(=O)c1ccc(N)cc1", "growth": "-11.9% (active)"}
{"smiles": "CC1(C)N=C(N)N=C(N)N1c1ccc(CNC(=O)Nc2ccc(S(=O)(=O)F)c(Cl)c2)c(Cl)c1", "growth": "30.2%"}
{"smiles": "C/C(=C\\c1cc(C(F)(F)F)n(-c2ccc(N)cc2)n1)[C@@H]1C[C@@H]2O[C@]2(C)CCC[C@H](C)[C@H](O)[C@@H](C)C(=O)C(C)(C)[C@@H](O)CC(=O)O1", "growth": "-16.6% (active)"}
{"smiles": "NC(=O)OCC(CO)(c1ccccc1)c1ccccc1", "growth": "93.8%"}
{"smiles": "CC12CCC3C(CCC4Cc5[nH]c6ccccc6c5CC43C)C1CCC2O", "note": "(stereo not drawn)", "growth": "29.3%"}
{"smiles": "CC[CH2][Pb]([CH2]CC)([CH2]CC)[O]C(=O)C(F)(F)F", "growth": "-90.1% (active)"}
{"smiles": "COC12CC3C4=CCOC5CC(=O)N6c7ccccc7C1(CCN2C4)C6C53", "note": "(stereo not drawn)", "growth": "102%"}
